Assay [1] addresses Lysosomal acid glucosylceramidase (Homo sapiens) (UniProt P04062). Kind of assay: Glucocerebrosidase-p2 (AID 348; in the data active = potency below about 10 µM; note: potency is the fitted concentration of half-maximal effect). Conditions: purified GBA, blue fluorogenic substrate, 40 min. The gist of the method:
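Compounds titrated from 0.6 nM upwards against 0.2 nM enzyme in pH 5.9 citric acid/KH2PO4, taurocholate, tween-20; blue fluorogenic substrate 80 uM, 40 min room temperature, stopped and read Ex 365/Em 440 for AC50.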

The nature of assay [2]: AP1 Signaling Pathway (AID 357; active = well fitted curve in either direction with a large enough effect, not every such curve was filed as active;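 note: ME-180 reporter cells stimulated with EGF at its EC50 level; % is set by controls: 0 for no effect and ±100 for the full control effect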). Conditions: ME-180 AP-1-bla reporter, EGF-induced, beta-lactamase ratio, 5 h; at 7.69 µM (top of the series) unless noted. The gist of the method: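 A ratiometric CCF4 readout (405 nm excitation; 460 and 530 nm emission) quantified AP-1-driven beta-lactamase in ME-180 cells after 5 h with compound and EC50 EGF; AC50 values were derived for activators and inhibitors.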

Assay [3] concerns the target Cytochrome P450 1A2 (Homo sapiens) (UniProt P05177). Put plainly: p450-cyp1a2 (AID 410; calls by dose curve; note: potency is the fitted concentration of half-maximal effect;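 for activity change, negative = inhibition: -100% = full effect of reference inhibitor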). Conditions: recombinant CYP1A2, luciferin-ME demethylation, luminescence; series mostly up to 57 µM. The gist of the method: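 Luminescent readout of luciferin formed from Luciferin-ME by human CYP1A2; data normalized against complete inhibition by 57 uM furafylline. Enzyme 20nM, substrate 100uM at Km, 100mM KPO4 buffer, 60 min reaction at room temperature.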

Assay [4] can be described thus: NFAT Signaling Pathway (AID 444; active = well fitted curve in either direction with a large enough effect, not every such curve was filed as active;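 note: carbachol stimulus at about its EC50 of 1 µM final; % is set by controls: 0 for no effect and ±100 for the full control effect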). Conditions: Jurkat NFAT-bla M1, carbachol, beta-lactamase ratio, 5 h; at 7.69 µM (top of the series) unless noted. The gist of the method: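 Read-out: CCF4 FRET ratio (460 nm/530 nm) after 1 h RT dye loading, used for %activity and AC50 from titration series. Cells: Jurkat NFAT-β-lactamase/M1 line, treated with compound plus 1 uM carbachol for 5 h, 37 °C.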

Assay [5] is described as follows: Stat Signaling Pathway (AID 446; active = well fitted curve in either direction with a large enough effect, not every such curve was filed as active;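 note: ME-180 cervical cancer cells given 40 pM IL-6 alongside compound; SIE-controlled beta-lactamase reporter measured as 460/530 nm FRET emission ratio; % is set by controls: 0 for no effect and ±100 for the full control effect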). Conditions: ME-180 (cervical carcinoma) SIE beta-lactamase reporter, IL-6 stimulated, 5 h; at 7.69 µM (top of the series) unless noted. The gist of the method: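 IL-6/STAT signaling read in ME-180 cells via an SIE beta-lactamase reporter. Stimulus was 40 pM IL-6 (its AC50) for 5 hrs, so both activation and inhibition register.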
The target of assay [6] is Glucocorticoid receptor (Homo sapiens) (UniProt P04150). Kind of assay: GR-GFP Redistribution (AID 450;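 active = compounds whose dose series gives a full or clear partial fitted curve of increased nuclear translocation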; note: potency is the fitted concentration of half-maximal effect). Conditions: U2OS GR-GFP nuclear translocation, laser cytometry, 2 h.
For assay [7] the target is unchanged. Kind of assay: GR-EFC Redistribution (AID 451; calls by dose curve; note: potency is the fitted concentration of half-maximal effect). Conditions: CHO-K1 GR-EFC translocation, beta-gal luminescence, 2 h. The essentials:
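Translocation of GR-ED fusion to nuclear EA restores b-gal, read by luminescence after 1 h room-temperature detection. Engineered CHO-K1 biosensor cells, 1,000/well, exposed 2 h at 37 C to titrations up to 46 uM final.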

In assay [8] the target is Mitogen-activated protein kinase 10 (Mus musculus) (UniProt Q61831). Put plainly: JNK3 AlphaScreen Assay (AID 530; active = well fitted curve in either direction with a large enough effect, not every such curve was filed as active;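 note: kinase came from lysate of stimulated human HepG2 cells; signal reports phosphorylation of biotinylated GST-cJun 1-79 at Ser73 with 10 µM ATP; % is set by controls: 0 for no effect and ±100 for the full control effect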). Conditions: JNK3 lysate, c-Jun phosphorylation; series mostly up to 57.1 µM. The gist of the method: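 Compound titrations were preincubated 15 minutes at room temperature with substrate, antibody and pre-activated JNK3-containing HepG2 lysate. Reactions were started with 10 uM ATP and stopped with EDTA-containing bead buffer for AlphaScreen detection.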
(Bead proximity is the source of the signal in Alpha formats.)

Assay [9] concerns the target 3',5'-cyclic-AMP phosphodiesterase 4B (Homo sapiens) (UniProt Q07343). Kind of assay: qHTS Assay for Inhibitors of PDE-IV (AID 607; active = well fitted activation curve with a large enough effect in the main read-out, with a control signal flat, not every such curve was filed as active; note: % of control where 0% means no effect). Conditions: HEK293 ACTOne CNG channel cells, membrane potential fluorescence; series mostly up to 22.9 µM. The essentials: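 Live HEK293 cells with a modified cyclic nucleotide-gated (CNG) channel report intracellular cAMP via membrane-potential dye fluorescence (ex 535/em 590 nm). Endogenous PDE-IV was targeted. Compounds were tested at up to 22.9 uM final; RO 20-1724 100 uM served as control.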

For assay [10], the target named is Cytochrome P450 3A4 (Homo sapiens) (UniProt P08684). Put plainly: qHTS Assay for Activators of Cytochrome P450 3A4 (AID 885). Note: nearly all actives have a fitted effect of over 65% in size. Conditions: recombinant CYP3A4, Luciferin-PPXE luminescence, 60 min; series mostly up to 57.1 µM. The essentials: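 Quantitative HTS format: compounds preincubated with 20nM human CYP3A4 and Luciferin-PPXE substrate at KM, reaction started by NADPH regeneration, stopped after 60 min, luciferase luminescence read 20 min later.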
On the technique in general: qHTS replaces the single test concentration by a dilution series.

The target in assay [11] is Dual specificity protein kinase CLK4 (Homo sapiens) (UniProt Q9HAZ1). Put plainly: qHTS Assay for Inhibitors of CDC-like Kinase 4 (Kinase-Glo Assay) (AID 1770). Note: nearly all actives have a fitted effect of over 65% in size. Note: potency is the fitted concentration of half-maximal effect. Conditions: recombinant Clk4, Kinase-Glo ATP depletion luminescence; series mostly up to 66.7 µM. The essentials:
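Readout: Kinase-Glo luminescence from ATP left after a 4.5 h room-temperature reaction of 25 nM Clk4 with 100 uM RS peptide and 1 uM ATP (final). Buffer: 25 mM Tris pH 7.5, 10 mM MgCl2.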

Assay [12] shares this target. Kind of assay: qHTS Assay for Inhibitors of CDC-like Kinase 4 (ADP-Glo Assay) (AID 1771). Note: nearly all actives have a fitted effect of over 70% in size. Note: potency is the fitted concentration of half-maximal effect. Conditions: recombinant CLK4, ADP-Glo luminescence; series mostly up to 80 µM. The gist of the method: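 Luminescence from ADP-Glo reports ADP produced by 25 nM Clk4 acting on 100 uM RS repeat peptide with 1 uM ATP over 1 hr at room temperature; residual ATP is depleted before ADP is converted to ATP for detection.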

The target of assay [13] is Ubiquitin carboxyl-terminal hydrolase 1 (Homo sapiens) (UniProt O94782). Put plainly: Inhibitors of USP1/UAF1: Pilot qHTS (AID 504865).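 Note: rhodamine fluorescence freed from ubiquitin-rhodamine substrate followed over time; top concentration of the series differs between compounds; % is set by controls: 0 for no effect and ±100 for the full control effect; nearly all actives have a fitted effect of over 35% in size.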 Conditions: purified USP1/UAF1, Ub-rhodamine cleavage fluorescence; series mostly up to 54.9 µM. The gist of the method: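 1nM USP1/UAF1 + cpd, 15 min RT; start w/ Ub-Rho 150nM final; kinetic FL 480/540 nm, 6 reads q60 s. Buffer 50mM HEPES pH 7.8, 0.5mM EDTA, 1mM TCEP, 0.01% Tween-20, 0.1 mg/ml BSA.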

Assay [14] in a line: Primary qHTS for small molecule stabilizers of the endoplasmic reticulum resident proteome: Secreted ER Calcium Modulated Protein (SERCaMP) assay (AID 1508630). Note: % is set by controls: 0 for no effect and ±100 for the full control effect. Conditions: SH-SY5Y GLuc-SERCaMP (Gaussia luciferase released on ER calcium loss) secretion, thapsigargin, luminescence; series mostly up to 38.4 µM. The essentials: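 GLuc-SERCaMP-expressing SH-SY5Y cells, pretreated 16 h with compound, are challenged with thapsigargin to empty ER calcium stores; after 4 h, coelenterazine is added directly to the medium and luminescence is imaged.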

In assay [15] the target is Cytochrome P450 3A4 (Homo sapiens) (UniProt P08684). Put plainly: qHTS Assay for Inhibitors and Substrates of Cytochrome P450 3A4 (AID 884). Note: potency is the fitted concentration of half-maximal effect; nearly all actives have a fitted effect of over 50% in size. Conditions: recombinant CYP3A4, Luciferin-PPXE luminescence; series mostly up to 57.1 µM. The essentials: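 20 nM human CYP3A4 with 25 uM Luciferin-PPXE (at KM) in 200 mM KPO4, preincubated 10 min with compound; NADPH regeneration started a 60 min RT reaction. Luciferin detected by luminescence, normalized to 57 uM ketoconazole as full inhibition.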

Assay [16] deals with Dual specificity protein kinase CLK4 (Homo sapiens) (UniProt Q9HAZ1). Put plainly: qHTS Assay for Inhibitors of CDC-like Kinase 4 (ADP-FP Assay) (AID 1795). Note: % is set by controls: 0 for no effect and ±100 for the full control effect; nearly all actives have a fitted effect of over 60% in size. Conditions: Transcreener ADP fluorescence polarization; series mostly up to 50 µM. The essentials:
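FP readout: Orange Transcreener ADP2 tracer (4 nM) plus ADP antibody, read after 30 min at room temperature. Kinase step: 6.25 nM Clk4, 100 uM RS peptide, 1 uM ATP, pH 7.5, 1 h.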

For assay [17], the target named is Cytochrome P450 2C9 (Homo sapiens) (UniProt P11712). Put plainly: qHTS Assay for Inhibitors and Substrates of Cytochrome P450 2C9 (AID 883). Note: potency is the fitted concentration of half-maximal effect; nearly all actives have a fitted effect of over 60% in size. Conditions: recombinant CYP2C9, luciferin-H luminescence, 60 min; series mostly up to 57.1 µM. The gist of the method: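 Luminescent read-out of deoxyluciferin hydroxylation, normalized to 57uM sulphaphenazole (AC100). Reaction: 10nM enzyme, 100uM Luciferin-H (equal to KM), 25mM KPO4, 10 min compound preincubation, then 60 min with NADPH regeneration, both at 37C.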

Assay [18] has as its target Cytochrome P450 2D6 (Homo sapiens) (UniProt P10635). Put plainly: qHTS Assay for Inhibitors and Substrates of Cytochrome P450 2D6 (AID 891). Note: potency is the fitted concentration of half-maximal effect; nearly all actives have a fitted effect of over 60% in size. Conditions: recombinant CYP2D6, luciferin-ME EGE luminescence; series mostly up to 57.1 µM. The gist of the method: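 Human CYP2D6 (5 nM) with 30 uM Luciferin-ME EGE (at Km) in 100 mM KPO4, compound preincubated 10 min, then NADPH regeneration system for 60 min at room temperature. Luciferin read by luminescence; normalized to 1.43 uM quinidine.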

For assay [19], the target named is Cytochrome P450 2C19 (Homo sapiens) (UniProt P33261). Kind of assay: qHTS Assay for Inhibitors and Substrates of Cytochrome P450 2C19 (AID 899). Note: potency is the fitted concentration of half-maximal effect; nearly all actives have a fitted effect of over 60% in size. Conditions: recombinant CYP2C19, luciferin-H EGE luminescence; series mostly up to 57.1 µM. The gist of the method:
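Luminescence readout of luciferin formed from 10uM Luciferin-H EGE (KM level) by 5 nM CYP2C19 in 50mM KPO4. 60 min NADPH-driven reaction at 37C after 10 min compound preincubation; data scaled to 57uM ketoconazole inhibition.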

Molecules are shown by their SMILES. Unmarked numbers belong to inactive results. Inconclusive results are not listed. The source made the active and inactive calls. Unless noted, calls come from the whole dose curve; as a rule, active = well fitted curve in the direction sought with a large enough effect; inconclusive = small, poorly fitted or top-dose-only effect, or another doubt; inactive = no such curve, though single readings can be large; an effect the other way counts as inactive or inconclusive.

Chain of Ubiquitin carboxyl-terminal hydrolase 1 (Homo sapiens) (O94782 whole entry, looked up): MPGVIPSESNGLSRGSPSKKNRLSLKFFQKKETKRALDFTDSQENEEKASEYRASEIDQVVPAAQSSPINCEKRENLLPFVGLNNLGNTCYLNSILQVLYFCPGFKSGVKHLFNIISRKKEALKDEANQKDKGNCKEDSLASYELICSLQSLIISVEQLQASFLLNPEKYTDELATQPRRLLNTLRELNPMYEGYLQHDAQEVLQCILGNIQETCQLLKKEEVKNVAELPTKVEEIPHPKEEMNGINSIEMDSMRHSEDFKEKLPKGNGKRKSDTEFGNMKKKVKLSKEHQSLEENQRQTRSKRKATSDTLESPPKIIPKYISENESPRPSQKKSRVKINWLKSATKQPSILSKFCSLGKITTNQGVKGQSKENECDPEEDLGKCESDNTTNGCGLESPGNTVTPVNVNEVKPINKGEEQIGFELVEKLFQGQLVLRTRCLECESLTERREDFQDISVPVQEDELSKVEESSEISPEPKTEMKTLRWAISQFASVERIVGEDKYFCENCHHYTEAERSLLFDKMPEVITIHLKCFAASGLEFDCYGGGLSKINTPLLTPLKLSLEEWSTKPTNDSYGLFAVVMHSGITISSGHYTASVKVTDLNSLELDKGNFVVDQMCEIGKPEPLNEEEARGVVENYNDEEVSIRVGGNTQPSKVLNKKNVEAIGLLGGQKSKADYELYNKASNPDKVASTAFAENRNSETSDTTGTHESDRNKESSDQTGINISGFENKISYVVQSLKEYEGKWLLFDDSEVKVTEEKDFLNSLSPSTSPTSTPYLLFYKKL
Chain of Cytochrome P450 1A2 (Homo sapiens) (P05177 whole entry, looked up): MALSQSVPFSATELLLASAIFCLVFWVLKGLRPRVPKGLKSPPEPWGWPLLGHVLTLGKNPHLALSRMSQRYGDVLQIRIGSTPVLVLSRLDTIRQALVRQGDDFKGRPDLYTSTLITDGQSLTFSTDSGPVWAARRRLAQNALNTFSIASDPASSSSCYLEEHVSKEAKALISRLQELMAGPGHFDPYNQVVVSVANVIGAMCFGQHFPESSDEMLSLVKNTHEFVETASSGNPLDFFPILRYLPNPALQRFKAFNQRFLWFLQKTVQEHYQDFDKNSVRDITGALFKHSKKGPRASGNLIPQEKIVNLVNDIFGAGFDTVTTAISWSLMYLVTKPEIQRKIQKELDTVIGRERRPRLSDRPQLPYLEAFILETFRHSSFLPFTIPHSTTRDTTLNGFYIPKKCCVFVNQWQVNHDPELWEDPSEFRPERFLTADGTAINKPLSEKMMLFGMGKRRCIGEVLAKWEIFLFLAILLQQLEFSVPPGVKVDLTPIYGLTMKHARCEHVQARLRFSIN
Chain of 3',5'-cyclic-AMP phosphodiesterase 4B (Homo sapiens) (Q07343 whole entry, looked up): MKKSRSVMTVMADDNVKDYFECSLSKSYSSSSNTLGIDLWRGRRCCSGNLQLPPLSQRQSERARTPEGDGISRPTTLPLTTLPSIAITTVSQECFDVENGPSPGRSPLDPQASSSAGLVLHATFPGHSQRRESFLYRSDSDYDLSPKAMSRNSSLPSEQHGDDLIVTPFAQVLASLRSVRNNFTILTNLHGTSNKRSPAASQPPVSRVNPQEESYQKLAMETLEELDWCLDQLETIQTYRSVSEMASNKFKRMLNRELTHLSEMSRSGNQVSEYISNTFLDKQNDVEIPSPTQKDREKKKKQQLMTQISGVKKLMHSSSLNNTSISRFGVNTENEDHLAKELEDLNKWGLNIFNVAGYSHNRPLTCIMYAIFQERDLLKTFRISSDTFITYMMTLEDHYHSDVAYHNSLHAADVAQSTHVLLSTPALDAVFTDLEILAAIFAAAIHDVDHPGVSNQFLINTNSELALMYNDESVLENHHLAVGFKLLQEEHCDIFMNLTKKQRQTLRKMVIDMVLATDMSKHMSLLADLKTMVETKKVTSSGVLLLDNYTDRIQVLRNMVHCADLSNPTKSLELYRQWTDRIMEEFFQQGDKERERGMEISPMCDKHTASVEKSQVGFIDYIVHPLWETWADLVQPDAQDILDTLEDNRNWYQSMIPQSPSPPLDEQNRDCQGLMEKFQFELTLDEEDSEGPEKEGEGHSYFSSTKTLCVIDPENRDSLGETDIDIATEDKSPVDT
Chain of Dual specificity protein kinase CLK4 (Homo sapiens) (Q9HAZ1 whole entry, looked up): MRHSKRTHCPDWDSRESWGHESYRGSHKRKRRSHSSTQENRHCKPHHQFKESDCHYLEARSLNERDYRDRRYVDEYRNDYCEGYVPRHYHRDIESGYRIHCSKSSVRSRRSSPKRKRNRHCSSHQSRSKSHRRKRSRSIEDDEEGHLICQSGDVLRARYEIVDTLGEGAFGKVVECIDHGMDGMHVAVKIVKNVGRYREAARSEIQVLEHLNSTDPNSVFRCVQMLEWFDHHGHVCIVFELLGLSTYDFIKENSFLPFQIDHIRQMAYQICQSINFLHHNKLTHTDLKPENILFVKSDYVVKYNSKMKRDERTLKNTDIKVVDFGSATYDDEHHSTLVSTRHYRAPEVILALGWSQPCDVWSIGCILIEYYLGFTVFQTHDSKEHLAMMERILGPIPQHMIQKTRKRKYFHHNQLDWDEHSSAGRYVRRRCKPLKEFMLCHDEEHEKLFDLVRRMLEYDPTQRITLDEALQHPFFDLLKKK
Chain of Cytochrome P450 3A4 (Homo sapiens) (P08684 whole entry, looked up): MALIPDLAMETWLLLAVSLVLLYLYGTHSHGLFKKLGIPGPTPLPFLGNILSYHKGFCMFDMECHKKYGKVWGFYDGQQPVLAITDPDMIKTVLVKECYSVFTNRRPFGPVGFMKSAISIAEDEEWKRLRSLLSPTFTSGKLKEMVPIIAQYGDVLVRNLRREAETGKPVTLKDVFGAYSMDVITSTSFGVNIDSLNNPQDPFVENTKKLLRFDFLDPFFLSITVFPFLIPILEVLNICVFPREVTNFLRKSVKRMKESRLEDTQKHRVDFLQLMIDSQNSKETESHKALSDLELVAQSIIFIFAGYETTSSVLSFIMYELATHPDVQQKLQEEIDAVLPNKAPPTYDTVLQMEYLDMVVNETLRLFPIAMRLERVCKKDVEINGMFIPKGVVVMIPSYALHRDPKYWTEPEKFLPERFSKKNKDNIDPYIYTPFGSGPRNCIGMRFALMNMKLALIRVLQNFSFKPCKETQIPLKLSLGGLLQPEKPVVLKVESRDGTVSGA
Chain of Glucocorticoid receptor (Homo sapiens) (P04150 whole entry, looked up): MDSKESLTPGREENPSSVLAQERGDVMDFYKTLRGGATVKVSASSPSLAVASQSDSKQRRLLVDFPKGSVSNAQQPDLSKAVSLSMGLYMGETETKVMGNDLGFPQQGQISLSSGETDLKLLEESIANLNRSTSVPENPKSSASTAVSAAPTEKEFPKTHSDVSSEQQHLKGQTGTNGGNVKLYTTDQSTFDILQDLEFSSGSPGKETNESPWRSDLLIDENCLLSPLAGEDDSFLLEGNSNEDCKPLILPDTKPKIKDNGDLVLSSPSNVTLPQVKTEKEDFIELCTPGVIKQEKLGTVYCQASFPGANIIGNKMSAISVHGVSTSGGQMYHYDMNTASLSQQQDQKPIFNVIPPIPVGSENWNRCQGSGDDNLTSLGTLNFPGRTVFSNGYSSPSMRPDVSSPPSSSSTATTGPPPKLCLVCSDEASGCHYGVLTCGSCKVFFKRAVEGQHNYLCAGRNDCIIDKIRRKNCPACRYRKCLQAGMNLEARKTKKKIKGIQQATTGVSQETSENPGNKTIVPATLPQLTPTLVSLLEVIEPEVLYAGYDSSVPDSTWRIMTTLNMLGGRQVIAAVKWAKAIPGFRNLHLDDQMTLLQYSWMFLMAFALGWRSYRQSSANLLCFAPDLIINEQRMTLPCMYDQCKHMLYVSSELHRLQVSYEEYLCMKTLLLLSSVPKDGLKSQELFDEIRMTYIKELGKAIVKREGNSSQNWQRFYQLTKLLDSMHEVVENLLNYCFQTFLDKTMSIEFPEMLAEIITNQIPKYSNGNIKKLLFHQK
Chain of Lysosomal acid glucosylceramidase (Homo sapiens) (P04062 whole entry, looked up): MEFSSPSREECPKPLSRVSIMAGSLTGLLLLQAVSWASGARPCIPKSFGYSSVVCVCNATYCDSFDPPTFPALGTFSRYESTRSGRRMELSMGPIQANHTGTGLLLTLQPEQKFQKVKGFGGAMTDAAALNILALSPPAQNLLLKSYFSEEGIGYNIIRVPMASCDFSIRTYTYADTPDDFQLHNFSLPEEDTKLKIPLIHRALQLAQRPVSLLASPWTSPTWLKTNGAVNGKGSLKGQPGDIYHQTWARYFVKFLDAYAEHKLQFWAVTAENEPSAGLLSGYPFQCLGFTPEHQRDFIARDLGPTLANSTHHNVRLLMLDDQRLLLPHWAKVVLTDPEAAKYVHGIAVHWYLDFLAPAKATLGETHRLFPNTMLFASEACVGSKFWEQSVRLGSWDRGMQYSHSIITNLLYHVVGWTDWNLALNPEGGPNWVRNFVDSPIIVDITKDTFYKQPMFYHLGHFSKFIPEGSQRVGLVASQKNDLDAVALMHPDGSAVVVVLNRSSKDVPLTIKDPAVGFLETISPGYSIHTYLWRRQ
Chain of Cytochrome P450 2C9 (Homo sapiens) (P11712 whole entry, looked up): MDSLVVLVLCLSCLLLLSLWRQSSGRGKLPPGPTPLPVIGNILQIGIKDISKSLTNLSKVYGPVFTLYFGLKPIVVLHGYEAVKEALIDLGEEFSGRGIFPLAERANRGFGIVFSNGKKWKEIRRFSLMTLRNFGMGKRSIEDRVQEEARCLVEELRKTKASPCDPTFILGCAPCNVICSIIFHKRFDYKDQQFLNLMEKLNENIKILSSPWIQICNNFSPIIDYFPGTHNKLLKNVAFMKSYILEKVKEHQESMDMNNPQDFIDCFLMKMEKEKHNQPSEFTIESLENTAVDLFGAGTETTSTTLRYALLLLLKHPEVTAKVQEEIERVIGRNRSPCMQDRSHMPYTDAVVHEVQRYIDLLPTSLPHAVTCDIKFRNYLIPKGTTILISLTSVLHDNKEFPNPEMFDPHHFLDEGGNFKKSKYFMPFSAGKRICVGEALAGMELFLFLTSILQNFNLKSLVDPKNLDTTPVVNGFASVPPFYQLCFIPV

On to `COc1ccccc1-c1cc(NCc2cccs2)ncn1`, for which the Potency was above 11.4 µM in assay [1]; 1.58 µM (active) in [3]; above 46 µM in assay [6]; above 46 µM in assay [7]; 14.1 µM (active) in assay [11]; 14.1 µM (active) in [12]. The activity change, negative = inhibition in assay [2] is 0.573%; in [4], 9.61%. Further, in assay [5], the activity, negative = inhibition was -5.58%. Moreover, the Potency entry in [8], in assay [9], in assay [10] and in assay [13] was “inactive” in each case. Further, the outcome in assay [14] was inactive.
Consider `COc1cccc(-c2cc(NCc3cnc(C)cn3)ncn2)c1`, for which the Potency in assay [1] is above 11.4 µM; in [3], 5.01 µM (active); in assay [6], above 46 µM; in assay [7] it was above 46 µM; in [11] it was 17.8 µM (active); in assay [12] it was 15.8 µM (active). The activity change, negative = inhibition in assay [2] is 12.1%; in assay [4], -0.299%. Further, in assay [5], the activity, negative = inhibition is -1.25%. The Potency result in assay [8], in [9], in assay [10] and in [13] was “inactive” throughout. In addition, in assay [14], the result was inactive.
For the compound `COc1ccc2[nH]cc(CCNc3cc(-c4ccc(C(=O)N(C)C)cc4)ncn3)c2c1`, the Potency in assay [1] was above 11.4 µM; in [3], 20 µM (active); in assay [6] it was above 46 µM; in assay [7] it was above 46 µM; in [15], 6.31 µM (active); in assay [11], 10 µM (active). Also, in [12], the Potency was 10 µM (active). For the same compound, the values for the activity change, negative = inhibition in assay [2] and in [4] were -10.4% and 0.0562%, respectively. In addition, the activity, negative = inhibition in assay [5] was -10.6%. The Potency entry in [8], in [9], in assay [10] and in assay [13] was “inactive” throughout. For the same compound, in [14], the outcome was inactive.
As to `Cc1cnc(CNc2cc(-c3ccc(C(=O)N(C)C)cc3)ncn2)cn1`, the Potency in assay [1] was above 11.4 µM; in assay [6], above 46 µM; in [7], above 46 µM; in assay [11], 12.6 µM (active); in [12], 14.1 µM (active). For the same compound, the activity change, negative = inhibition is 19.2% in [2] and 15.2% in [4]. For the same compound, the Potency entry in assay [3], in assay [8], in [9] and in assay [13] was “inactive” each time. For the same compound, in assay [5], the activity, negative = inhibition was 6.75%. Besides, in [14], the outcome was inactive.
Consider `N#CCCn1c(=O)cnc2cnc(Oc3cccc(Cl)c3)nc21`, for which the activity change, negative = inhibition is 5.43% in assay [2] and -14% in assay [4]. The activity, negative = inhibition in assay [5] was -4.72%. Further, the Potency is above 9.22 µM in assay [6] and above 46 µM in assay [7]. Moreover, the Potency result in assay [8], in [9], in assay [11], in [12], in assay [16] and in assay [13] was “inactive” each time. For the same compound, in assay [14], the outcome was inactive.
On to `c1cncc(-c2nccc(NCc3cccs3)n2)c1`, for which the Potency in [1] was above 11.4 µM; in assay [3], 0.2 µM (active); in assay [6], above 46 µM; in [7], above 46 µM; in assay [17] it was 0.398 µM (active); in [18] it was 0.631 µM (active). The figures for the Potency in [19], in assay [11] and in [12] were 7.94 µM (active), 14.1 µM (active) and 10 µM (active), respectively. For the same compound, the activity change, negative = inhibition is 4.03% in assay [2] and 13.5% in assay [4]. Moreover, the activity, negative = inhibition in [5] is -3.1%. Also, the Potency entry in assay [8], in assay [10] and in assay [13] was “inactive” throughout. For the same compound, the result in assay [14] was inactive.

The record behind these values is PubChem BioAssay (NCATS).
